Source: PubChem BioAssay
USP17 inh: human USP17-like deubiquitinase inhibition. inhibition, % at 50 µM. AID 1645855. actives 6.5% (n = 47,000). purified USP17, Ub-rhodamine cleavage fluorescence, 3 h. A8MUK1
USP28 inh: inhibitors of human USP28 deubiquitinase; Q96RU2; purified USP28, Ub-rhodamine cleavage fluorescence, 30 min; inhibition, % at 25 µM; actives 3% (n = 47,000); AID 1645857
Target sequence (Q96RU2 whole entry, looked up): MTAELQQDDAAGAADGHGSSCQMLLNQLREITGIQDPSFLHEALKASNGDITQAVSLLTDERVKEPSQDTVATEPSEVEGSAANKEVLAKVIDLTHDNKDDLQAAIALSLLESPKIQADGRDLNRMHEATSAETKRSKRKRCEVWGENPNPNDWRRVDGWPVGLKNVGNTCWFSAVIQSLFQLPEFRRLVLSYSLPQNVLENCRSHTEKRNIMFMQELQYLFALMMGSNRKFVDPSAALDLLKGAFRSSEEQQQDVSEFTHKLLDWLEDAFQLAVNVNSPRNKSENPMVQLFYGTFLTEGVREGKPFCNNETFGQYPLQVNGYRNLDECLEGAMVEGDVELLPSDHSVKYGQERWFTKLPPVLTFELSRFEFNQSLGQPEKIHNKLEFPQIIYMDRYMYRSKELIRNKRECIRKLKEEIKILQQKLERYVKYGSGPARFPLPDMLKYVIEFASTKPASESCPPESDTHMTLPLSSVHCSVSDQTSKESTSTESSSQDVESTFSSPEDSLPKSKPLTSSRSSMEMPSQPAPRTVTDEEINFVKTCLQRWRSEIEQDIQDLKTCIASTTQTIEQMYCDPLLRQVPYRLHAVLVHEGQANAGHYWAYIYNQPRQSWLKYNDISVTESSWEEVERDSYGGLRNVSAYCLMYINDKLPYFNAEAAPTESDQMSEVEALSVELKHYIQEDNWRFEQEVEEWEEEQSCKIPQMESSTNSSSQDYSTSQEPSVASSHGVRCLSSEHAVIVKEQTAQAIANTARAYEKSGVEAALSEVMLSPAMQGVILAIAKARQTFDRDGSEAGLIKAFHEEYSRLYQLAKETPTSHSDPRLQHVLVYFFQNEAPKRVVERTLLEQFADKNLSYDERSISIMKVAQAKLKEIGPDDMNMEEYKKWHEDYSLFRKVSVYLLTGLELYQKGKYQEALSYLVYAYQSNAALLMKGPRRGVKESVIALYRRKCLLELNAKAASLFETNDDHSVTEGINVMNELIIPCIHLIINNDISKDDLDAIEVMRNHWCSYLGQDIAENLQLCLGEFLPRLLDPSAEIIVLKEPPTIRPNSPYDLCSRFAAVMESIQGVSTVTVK
USP8 inh: human USP8 deubiquitinase inhibition; P40818; purified USP8, Ub-rhodamine cleavage fluorescence, 30 min; inhibition, % at 20 µM; actives 4.2% (n = 47,000); AID 1645853
USP10 inh: human USP10 deubiquitinase inhibition | Q14694 | purified USP10, Ub-rhodamine fluorescence, 60 min | inhibition, % at 20 µM | actives 1.1% (n = 47,000)
USP30 inh: inhibitors of human USP30 deubiquitinase; purified USP30, Ub-rhodamine cleavage fluorescence; inhibition, % at 25 µM; Q70CQ3; actives 5.3% (n = 47,000)
* marks the source's active call; other numbers are inactive results. Hits are enriched below; roughly 13% of the tested compounds scored in any of these assays. No stated cut-off is given here; in the data, active means inhibition above about 30%; inactive means the rest.

CC(C)C(=O)Nc1ccc(-n2cnc(C(=O)N3CCCCC3)c2)nc1 was read as USP17 inh 18, USP28 inh 8, USP8 inh 2, USP10 inh 0 and USP30 inh 6.
`Fc1ccc(-c2nc3c4cnn(-c5ccccc5)c4ncn3n2)cc1` gave USP17 inh 11, USP28 inh 8, USP8 inh 16, USP10 inh 3 and USP30 inh 17.
CCOC(=O)C1(Cc2cc(-c3ccc(F)cc3)no2)CCCN(Cc2cnc(C)n2C)C1 (stereo unspecified) was read as USP17 inh 11, USP28 inh 16, USP8 inh 18, USP10 inh -2 and USP30 inh 36*.
For Cc1ccc2oc(-c3cc(NC(=O)c4cccc(-n5cnnc5)n4)ccc3O)nc2c1 the results were USP17 inh 26, USP8 inh -1 and USP10 inh -1.
CCN1C(=O)Cc2cc(NS(=O)(=O)c3cc(C)ccc3OC)ccc21 was read as USP17 inh 47*, USP28 inh 0, USP8 inh 2, USP10 inh 0 and USP30 inh 11.
For COc1cccc(CN(C)C(=O)CC(c2ccccc2)c2ccccc2)c1 the results were USP28 inh 25, USP8 inh 22, USP10 inh 12 and USP30 inh 41*.
CC(C)CN(C(=O)c1ccncc1)c1nc2ccccc2s1 was read as USP17 inh 5, USP28 inh 12, USP8 inh 5, USP10 inh 0 and USP30 inh 22.
COc1ccccc1CC(=O)N1CCC(Cc2ccccc2)CC1 was read as USP17 inh 11, USP28 inh 8, USP8 inh 0, USP10 inh 6 and USP30 inh 36*.
For Cc1sc(NC(=O)CN2CCc3ccccc3C2)nc1-c1ccc2c(c1)CCN2C(=O)C1CCCCC1 the results were USP17 inh 54*, USP28 inh -2, USP8 inh 76*, USP10 inh -7 and USP30 inh -76.
Cc1cc(Cl)ccc1OCC(=O)Nc1ccccc1 was read as USP17 inh 14, USP28 inh -6, USP8 inh 0, USP10 inh 2 and USP30 inh -3.
Screening Cc1ccc2nc(-c3ccc(NC(=O)COC(=O)CCC(=O)Nc4sc5c(c4C(N)=O)CCC5)cc3)sc2c1 returned USP17 inh -100, USP28 inh -109, USP8 inh 47*, USP10 inh -9 and USP30 inh -412.
Screening O=C(c1cc(C2CC2)[nH]n1)N1CCN(c2ccc(N3CCOCC3)nn2)CC1 returned USP17 inh 4, USP28 inh 6, USP8 inh 5, USP10 inh 0 and USP30 inh 16.
Screening O=C(Nc1cc(C(F)(F)F)ccc1Cl)c1ccc(S(=O)(=O)N2CCc3ccccc3C2)cc1 returned USP17 inh 10, USP28 inh 4, USP8 inh 2, USP10 inh -2 and USP30 inh 22.
For O=C(CCc1nnc2n(Cc3ccccc3)c(=O)c3ccccc3n12)NCCN1CCCC1 the results were USP17 inh -12, USP28 inh -2, USP8 inh -4, USP10 inh 1 and USP30 inh -2.
Screening O=C(NC1CCN(Cc2ccccc2)CC1)c1ccc(Cn2c(=O)[nH]c3ccccc3c2=O)cc1 returned USP17 inh -6, USP28 inh 0, USP8 inh 3, USP10 inh 2 and USP30 inh 0.
Screening CCc1ccc(NC(=O)Cn2c(=O)n(C)c(=O)c3nscc32)cc1 returned USP17 inh 39*, USP28 inh 24, USP8 inh 3, USP10 inh -3 and USP30 inh -83.
Screening COc1ccccc1-n1c(SCC(=O)N2CCc3ccccc32)nnc1-c1ccncc1 returned USP17 inh 3, USP28 inh 3, USP8 inh 0, USP10 inh -1 and USP30 inh 0.
CCCn1c(-c2ccccc2)nc2nc3ccccc3nc21 was read as USP17 inh 9, USP28 inh 7, USP8 inh 18, USP10 inh -1 and USP30 inh -1.
Cc1ccc(NC(=O)CSc2cc(N3CCCCC3)ncn2)cc1F was read as USP17 inh 0, USP28 inh 25, USP8 inh -7, USP10 inh 4 and USP30 inh 31*.
`CCc1ccc(NC(=O)Cc2nnc(-c3ccc4ncccc4c3)o2)cc1` gave USP17 inh 63*, USP28 inh 21, USP8 inh 51*, USP10 inh -5 and USP30 inh 43*.
`Cc1ccc(F)cc1NC(=O)Cc1nnc(-c2ccc3ncccc3c2)o1` gave USP17 inh 25, USP28 inh 3, USP8 inh 56*, USP10 inh -9 and USP30 inh 1.
